86 compounds from paper PMC4336329 (PLoS ONE, 2015) can be followed below.

SMILES strings stand for the structures. Hit rate of the full screen: of about 310,000 compounds, about 14,000 (4.5%) showed an effect of 50% or more. The effect is printed as a negative number. Only a selection was taken, and strong results are over-represented in it overall.
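Also: peak tail current of the secondary pulse compared with the same well before compound.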

For this assay, the target named is human ether-à-go-go-related gene (hERG) potassium channel (human, UniProt Q12809). Kind of assay: primary screen, population patch clamp on CHO cells stably expressing hERG; higher = less effect of the substance.
human ether-à-go-go-related gene (hERG) potassium channel, sequence (Q12809 whole entry, looked up): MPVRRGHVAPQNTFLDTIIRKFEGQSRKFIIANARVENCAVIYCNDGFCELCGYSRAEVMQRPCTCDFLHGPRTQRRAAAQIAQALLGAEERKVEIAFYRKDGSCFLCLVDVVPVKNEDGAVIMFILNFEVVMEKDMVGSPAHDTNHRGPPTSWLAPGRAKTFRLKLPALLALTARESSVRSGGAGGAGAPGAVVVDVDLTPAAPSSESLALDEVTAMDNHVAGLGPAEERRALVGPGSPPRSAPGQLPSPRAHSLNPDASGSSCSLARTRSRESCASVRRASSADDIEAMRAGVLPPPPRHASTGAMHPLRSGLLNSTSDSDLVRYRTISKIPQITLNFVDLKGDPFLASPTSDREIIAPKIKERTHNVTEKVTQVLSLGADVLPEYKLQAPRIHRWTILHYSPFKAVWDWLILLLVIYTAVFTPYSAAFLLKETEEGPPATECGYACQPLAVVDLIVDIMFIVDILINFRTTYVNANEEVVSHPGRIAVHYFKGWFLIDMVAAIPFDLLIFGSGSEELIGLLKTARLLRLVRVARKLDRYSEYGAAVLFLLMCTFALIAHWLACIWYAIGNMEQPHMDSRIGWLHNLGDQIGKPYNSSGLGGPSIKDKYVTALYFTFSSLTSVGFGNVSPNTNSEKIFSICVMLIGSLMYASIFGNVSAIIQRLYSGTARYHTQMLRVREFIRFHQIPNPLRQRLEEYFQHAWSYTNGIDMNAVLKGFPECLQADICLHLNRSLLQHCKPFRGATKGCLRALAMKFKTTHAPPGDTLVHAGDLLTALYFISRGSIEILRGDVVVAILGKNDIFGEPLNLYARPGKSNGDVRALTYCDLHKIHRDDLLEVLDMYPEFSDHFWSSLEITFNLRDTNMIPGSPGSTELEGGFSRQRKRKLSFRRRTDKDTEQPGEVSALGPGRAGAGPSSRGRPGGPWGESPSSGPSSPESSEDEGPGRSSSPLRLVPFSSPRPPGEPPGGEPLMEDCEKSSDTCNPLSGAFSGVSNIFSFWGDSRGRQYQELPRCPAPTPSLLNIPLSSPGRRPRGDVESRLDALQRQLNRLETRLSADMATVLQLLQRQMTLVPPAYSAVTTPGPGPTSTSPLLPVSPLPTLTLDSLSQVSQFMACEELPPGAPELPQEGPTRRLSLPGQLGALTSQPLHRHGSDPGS
In the case of `OC(CN1CCN(C(c2ccccc2)c2ccccc2)CC1)c1ccccc1` (centres unmarked), the “hERG current change (%, negative = inhibition) at 10uM” value was -30.8%.
In the case of `O=C(c1ccccc1)N1CCN(c2ccc(Cl)cc2)CC1`, the “hERG current change (%, negative = inhibition) at 10uM” value was -25.1%.
With `N#CC1=CN(Cc2ccccc2)C=C(/C=N/Nc2ccccc2)C1`, the “hERG current change (%, negative = inhibition) at 10uM” value was found to be -5.72%.
Take `Oc1ccc(/C=N/NC(=S)Nc2cccnc2)c(O)c1`: the “hERG current change (%, negative = inhibition) at 10uM” value is 17.5%.
With `Cc1cc(C)c(NC(=O)CSc2nnc(CNC(=O)c3ccccc3F)o2)c(C)c1` the figure was -6.38%.
Regarding `CCN(CC)CCSc1nc2ccc(OC)cc2[nH]1.Cl`, the “hERG current change (%, negative = inhibition) at 10uM” value was -64.7%.
With `CC(=C/c1ccc(C(C)C)cc1)/C=N/NC(=O)Cn1nnnc1N`, the “hERG current change (%, negative = inhibition) at 10uM” value is listed as 17.3%.
Turning to `Cc1ccc(S(=O)(=O)Oc2ccc(/C=N/N=C3/NC(=O)C(CC(=O)O)S3)cc2)cc1[N+](=O)[O-]` (centres unmarked), the “hERG current change (%, negative = inhibition) at 10uM” value is listed as 24%.
As to `C[C@H]1CCCC(=O)CCCCCc2cc(O)cc(O)c2C(=O)O1`, the “hERG current change (%, negative = inhibition) at 10uM” value is -0.0905%.
In the case of `O=C(N/N=C/c1cccs1)c1cnccn1` it was -1.91%; in that of `Cc1nn(-c2ccccc2)c2c1C(O)CC(C)(C)C2` (centres unmarked), 17.8%; in that of `O=C(CSc1ccc(-c2cccs2)nn1)Nc1ccccc1`, -35%.
Regarding `COc1ccc(CCNCC(O)COc2ccc(Cl)cc2)cc1OC.Cl` (centres unmarked), the “hERG current change (%, negative = inhibition) at 10uM” value is given as -72.1%.
`CN(C)CC(=O)c1c(N)n(Cc2ccccc2)c(=O)n(C)c1=O`: the “hERG current change (%, negative = inhibition) at 10uM” value was -7.58%.
With `CCN(CC(=O)NC(c1ccccc1)c1ccccc1)Cc1nc2ccccc2c(=O)[nH]1` the figure was -32.4%.
Regarding `Cc1cc(N2CCN(S(=O)(=O)c3ccc(Br)cc3)CC2)n2ncnc2n1`, the “hERG current change (%, negative = inhibition) at 10uM” value is -76.9%.
Take `O=C(NCCc1c[nH]c2ccccc12)/C(=C/c1ccco1)NC(=O)c1ccco1`: the “hERG current change (%, negative = inhibition) at 10uM” value is -42.5%.
With `NC(=O)CCCn1c(C(=O)c2cc(Cl)c(N)c(Cl)c2)c2ccc([N+](=O)[O-])cc2[n+]1[O-]` the figure was -30.9%; with `COc1ccc(CCNC(=O)c2nnc(CS(=O)(=O)c3ccccc3)o2)cc1OC`, -6.44%; with `Cc1ccc(CN2CCCC(C(=O)c3cccc(C(F)(F)F)c3)C2)o1` (centres unmarked), -19.3%.
With `Cc1ccc(S(=O)(=O)Nc2ccccc2/C=N/c2nc3ccccc3n2C)cc1` the figure was -13.5%; with `COc1ccc(C)cc1S(=O)(=O)N(CC(=O)N1CCOCC1)c1cc(C)cc(C)c1`, -77.4%.
Consider `Cc1ccc(Cn2c(SCC(=O)NCC3CCCO3)nc3c2c(=O)n(C)c(=O)n3C)cc1` (centres unmarked), for which the “hERG current change (%, negative = inhibition) at 10uM” value came out at -28.4%.
Regarding `Cc1cc(C)nc(NC(=O)c2ccc([N+](=O)[O-])c(C)c2)n1`, the “hERG current change (%, negative = inhibition) at 10uM” value is listed as 7.43%.
Consider `CC1CCN(c2c(NCC3CCC(C(=O)NCCc4ccc(Cl)cc4)CC3)c(=O)c2=O)CC1` (centres unmarked), for which the “hERG current change (%, negative = inhibition) at 10uM” value is recorded as -3.81%.
As to `O=C(CSc1nc2ccccc2c(=O)n1CCCN1CCOCC1)Nc1ccc2c(c1)OCO2`, the “hERG current change (%, negative = inhibition) at 10uM” value is listed as -43.6%.
As to `Cc1cc(=O)c2cc(Br)ccc2[nH]1`, the “hERG current change (%, negative = inhibition) at 10uM” value is 8.12%.
With `COc1ccc(N2CCc3c(C)nc(SC)nc32)cc1`, the “hERG current change (%, negative = inhibition) at 10uM” value is on record as 3.4%.
On to `N=c1c2c(-c3ccccc3)c(-c3ccccc3)n(Cc3ccco3)c2ncn1CCN1CCOCC1`, for which the “hERG current change (%, negative = inhibition) at 10uM” value is given as -75.9%.
For `CN(CC(=O)Nc1ccccc1C(F)(F)F)C(=O)CCc1nc2sc3c(c2c(=O)[nH]1)CCCC3`, the “hERG current change (%, negative = inhibition) at 10uM” value came out at 7.94%.
For the compound `COCCCNc1nc(-c2ccncc2)nc2ccccc12`, the “hERG current change (%, negative = inhibition) at 10uM” value was -15.5%.
With `C/C(=C\c1ccccc1)CN1CCC(C(=O)N2CCC(C)CC2)CC1.O=C(O)C(=O)O` the figure was -63%; with `Cc1onc(-c2ccccc2)c1-c1nnc(CN2CCN(S(=O)(=O)c3ccccc3F)CC2)o1`, -28.4%.
As to `Fc1cccc(CN2CCN3CCCC3C2C2CCCCC2)c1` (centres unmarked), the “hERG current change (%, negative = inhibition) at 10uM” value is listed as -8.93%.
Consider `COc1ccc(N2CCCC2=N)c(OC)c1.Cl`, for which the “hERG current change (%, negative = inhibition) at 10uM” value is 12.7%.
For the compound `COc1ccc(N(CC(=O)NCc2cccnc2)S(=O)(=O)c2c(C)nn(C)c2C)cc1`, the “hERG current change (%, negative = inhibition) at 10uM” value was 3.1%.
With `Cc1cccn2c(=O)c3cc(C(=O)NCCN4CCOCC4)c(=N)n(CCCN4CCOCC4)c3nc12` the figure was 15.2%; with `COc1ccc(N(CC(=O)N2CCN(C)CC2)S(=O)(=O)c2cc(C)ccc2OC)cc1Cl`, -60.3%.
`O=C(c1ccc(Cl)cc1)N1N=CCC1(O)c1ccc(Cl)cc1` (centres unmarked): the “hERG current change (%, negative = inhibition) at 10uM” value worked out at 15.7%.
As to `COc1ccc(-c2cc3c(=O)n(CC(=O)NCCCc4ccccc4)ncn3n2)cc1`, the “hERG current change (%, negative = inhibition) at 10uM” value is on record as 7.35%.
With `O=C(O)C(=O)O.O=[N+]([O-])c1ccc(S(=O)(=O)N2CCN(C3CCN(Cc4ccccc4)CC3)CC2)cc1`, the “hERG current change (%, negative = inhibition) at 10uM” value is reported as -78.2%.
With `O=C(NC(=S)Nc1ccccn1)c1ccc([N+](=O)[O-])cc1` the figure was -11.9%; with `OC(COc1ccccc1CNCc1cccnc1)CN1CCc2ccccc2C1` (centres unmarked), -34.2%; with `Oc1cccnc1Sc1cccc(C(F)(F)F)c1`, 18.6%.
Regarding `CC1CCN(CCc2nc3cc(NC(=O)COc4ccc(Cl)cc4)ccc3n2C)CC1`, the “hERG current change (%, negative = inhibition) at 10uM” value is -74.7%.
For `Cc1ccc2nc(NC(=O)/C=C/c3ccc4c(c3)OCO4)sc2c1`, the “hERG current change (%, negative = inhibition) at 10uM” value is on record as 14.8%.
Consider `Cn1c(CN2CCN(C(=O)c3ccco3)CC2)nc2cc([N+](=O)[O-])ccc21`, for which the “hERG current change (%, negative = inhibition) at 10uM” value is listed as -60%.
`NNC(=O)CCN1CCN(C(c2ccccc2)c2ccccc2)CC1`: the “hERG current change (%, negative = inhibition) at 10uM” value came to -7.7%.
As to `CCN1CCCC1CN(Cc1cc2ccc(C)cc2[nH]c1=O)C(=S)Nc1cccc(OC)c1` (centres unmarked), the “hERG current change (%, negative = inhibition) at 10uM” value is given as -70.7%.
Regarding `CC(OC(=O)c1cccc(-n2cnnn2)c1)C(=O)NCc1ccccc1` (centres unmarked), the “hERG current change (%, negative = inhibition) at 10uM” value is listed as 0.976%.
As for `N#CC1=C(N)NC(SCC(=O)Nc2ccc(Br)cc2)=C(C#N)C12CCCCC2`, the “hERG current change (%, negative = inhibition) at 10uM” value is 13.4%.
In the case of `COc1ccc(/C=N/NC(=O)c2ccoc2C)cc1CN1CCN(c2ccc(F)cc2)CC1` it was -76.8%.
On to `CC(C)C(c1nnnn1Cc1ccc(F)cc1)N1CCN(C(=O)c2ccco2)CC1` (centres unmarked), for which the “hERG current change (%, negative = inhibition) at 10uM” value is -49.1%.
As to `COc1ccc(-n2c(CN3CCN(C)CC3)nc3ccc([N+](=O)[O-])cc3c2=O)c(OC)c1`, the “hERG current change (%, negative = inhibition) at 10uM” value is reported as -38.4%.
For `O=C(CN1CCN(CCC(=O)Nc2ccccc2F)CC1)Nc1ccc(F)cc1`, the “hERG current change (%, negative = inhibition) at 10uM” value is recorded as -72.6%.
For `CCCOc1ccc(C(=O)N(Cc2cccs2)C2CCS(=O)(=O)C2)cc1` (centres unmarked), the “hERG current change (%, negative = inhibition) at 10uM” value is reported as -8.87%.
With `CN1CCCC(CC2Oc3ccccc3Sc3ccccc32)C1.O=C(O)C(=O)O` (centres unmarked), the “hERG current change (%, negative = inhibition) at 10uM” value is -67%.
With `Cn1ccnc1COc1ccc(C=O)cc1` the figure was 10.4%; with `Cc1ccc(OCC(O)Cn2c3ccccc3c3ccccc32)cc1` (centres unmarked), 8.1%.
`Nc1ccc(-c2cnc3ccccc3n2)cc1`: the “hERG current change (%, negative = inhibition) at 10uM” value is on record as 0.217%.
Turning to `O=C(NCCc1ccccc1)C1CCN(S(=O)(=O)c2ccc(-c3nn[nH]n3)cc2)CC1`, the “hERG current change (%, negative = inhibition) at 10uM” value is -18.7%.
As to `COc1ccc(Cl)cc1NC(=O)CSc1nnc(COc2ccccc2)n1N`, the “hERG current change (%, negative = inhibition) at 10uM” value came to -5.96%.
With `COC(=O)[C@@]1(Cc2ccc(OC)cc2)[C@H]2c3cc(C(=O)N4CCCC4)n(Cc4c(CO)[nH]cc(C)c4=O)c3C[C@H]2CN1C(=O)c1ccccc1` the figure was 3.94%; with `CCOC(=O)C1(CC2CCCCO2)CCN(S(=O)(=O)c2cccc(F)c2)CC1` (centres unmarked), 29.8%; with `CCCCNC(=O)C1Cc2cc(S(=O)(=O)N3CCCCC3)ccc2N1C(C)=O` (centres unmarked), 17.4%.
As to `Cc1ccc(C(=O)N2CCN(c3ccc(NC(=O)COc4ccccc4C)cc3)CC2)cc1`, the “hERG current change (%, negative = inhibition) at 10uM” value was -73.6%.
`O=C(O)C(=O)O.c1ccc(CN2CCN(C(c3ccccc3)c3ccccc3)CC2)cc1`: the “hERG current change (%, negative = inhibition) at 10uM” value is reported as 2.22%.
Consider `Cc1cc(C(=O)CN2C(=O)c3ccccc3C2=O)c(C)n1C1CC1`, for which the “hERG current change (%, negative = inhibition) at 10uM” value is -1.31%.
For the compound `COCC(C)OC(=O)C(C#N)c1nc2ccccc2nc1N1CCN(Cc2ccccc2)CC1` (centres unmarked), the “hERG current change (%, negative = inhibition) at 10uM” value is recorded as -31%.
As to `Cc1ccc(NC(=O)N2CCC(C(=O)c3ccc(F)cc3)CC2)cc1`, the “hERG current change (%, negative = inhibition) at 10uM” value was determined as -3.84%.
Regarding `O=C(Nc1ccc(S(=O)(=O)N2CCCCC2)cc1)C1CCN(C(=O)c2ccc(F)cc2)CC1`, the “hERG current change (%, negative = inhibition) at 10uM” value worked out at -33.7%.
For `N#Cc1nc(-c2ccco2)oc1N1CCN(c2ccccc2)CC1`, the “hERG current change (%, negative = inhibition) at 10uM” value is -62.9%.
With `Cc1ccc(CN(Cc2ccccn2)C(=O)Nc2c(F)cccc2F)cc1` the figure was -0.968%; with `COc1cc2c(cc1Cl)/C(=C\CCN(C)C)c1ccccc1S2.O=S(=O)(O)O`, -35.4%; with `CCCN1CCc2c(sc(NC(=O)CCS(=O)(=O)c3ccccc3)c2C(=O)OC)C1.Cl`, -67%.
Turning to `COC(=O)C1=C(C(=O)OC)[C@@H]2N(C)c3ccccc3[C@@]23C[C@@H](C(=O)OC)N=C3N1`, the “hERG current change (%, negative = inhibition) at 10uM” value is given as -2.81%.
In the case of `Cn1c(O)c(C(=Nc2ccccc2)SCc2ccccc2Cl)c(=O)n(C)c1=O` it was 21.5%.
With `COc1ccc(NC(=O)CSc2nc(=O)n(CCN(C)C)c3c2CCCC3)cc1OC` the figure was -11.5%; with `Cc1ccc(Cn2cc(/C=C/C(=O)O)c(-c3ccccc3)n2)cc1`, 6.77%; with `O=[N+]([O-])c1cc(/C=N/O)ccc1Sc1ccccc1`, 13.7%.
Consider `CCOc1ccccc1-c1nnc(SCC(=O)NC2CC3CCC2C3)n1CC` (centres unmarked), for which the “hERG current change (%, negative = inhibition) at 10uM” value was -3.89%.
In the case of `CC(=O)c1cccc(NC(=O)CSc2ccc(-c3ccco3)nn2)c1` it was 1.79%; in that of `COc1cc(CN2CCN(C(=O)Cc3ccccc3)CC2)cc(OC)c1OC.O=C(O)C(=O)O`, -0.522%.
`Cc1cccn2c(=O)c3cc(C(=O)NCCN4CCOCC4)c(=N)n(CCN4CCOCC4)c3nc12`: the “hERG current change (%, negative = inhibition) at 10uM” value is recorded as 18.5%.
For `Cc1cccc(OCC(=O)N2CCN(C(=O)COc3ccc(Cl)cc3)CC2)c1`, the “hERG current change (%, negative = inhibition) at 10uM” value was -72.2%.
With `CCc1ccc2c(c1)C(c1ccc([N+](=O)[O-])cc1)=NNC(c1ccc(F)cc1)=N2` the figure was -7.54%.
